Data taken from PubChem BioAssay AID1159580 (chemical genetic matrix, 2015).
Out of some 5,500 compounds screened, about 2,000 (36%) were called active. Another 18% or so got no clear call; they are omitted. Cut-off read from the data, not from the text of the source: active = normalized growth mostly below about 0.91 (no sharp cut-off); inconclusive = no clear call, values can overlap the other calls; inactive = mostly above about 0.92. The list shows a part of the results.

Test: chemical genetic growth profiling, strain panel (AID 1159580);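 note: tested at 20 µM; growth read once vehicle control cultures reached saturation at 30 °C; 1 = growth at the plate median or of vehicle wells; lower values mean less growth of the strain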
Conditions: growth OD

Measured: normalized growth

Nc1nc(=S)c2[nH]cnc2[nH]1
inactive: S. cerevisiae deletion strains, locus YJR075W, strain HOC1, stronger effect = lower value 1.03 | S. cerevisiae deletion strains, locus YKL009W, strain mrt4, stronger effect = lower value 1 | S. cerevisiae deletion strains, locus YKL068W, stronger effect = lower value 1 | S. cerevisiae deletion strains, locus YKL085W, strain MDH1 (second series), stronger effect = lower value 1.02 | S. cerevisiae deletion strains, locus YKL085W, strain MDH1, stronger effect = lower value 1.02 | S. cerevisiae deletion strains, locus YKL160W, strain elf1, stronger effect = lower value 0.943 | S. cerevisiae deletion strains, locus YKL190W, strain CNB1, stronger effect = lower value 1 | S. cerevisiae deletion strains, locus YKR001C, strain vps1, stronger effect = lower value 1.01 | S. cerevisiae deletion strains, locus YKR026C, strain gcn3, stronger effect = lower value 0.976 | S. cerevisiae deletion strains, locus YKR091W, strain srl3, stronger effect = lower value 0.975 | S. cerevisiae deletion strains, locus YLL001W, strain dnm1, stronger effect = lower value 1 | S. cerevisiae deletion strains, locus YLL026W, stronger effect = lower value 0.983 | S. cerevisiae deletion strains, locus YLL041C, strain sdh2, stronger effect = lower value 0.984 | S. cerevisiae deletion strains, locus YLR027C, strain aat2, stronger effect = lower value 0.992 | S. cerevisiae deletion strains, locus YLR039C, strain RIC1, stronger effect = lower value 1.08 | S. cerevisiae deletion strains, locus YLR058C, strain SHM2, stronger effect = lower value 1.01 | S. cerevisiae deletion strains, locus YLR102C, strain apc9, stronger effect = lower value 0.999 | S. cerevisiae deletion strains, locus YLR113W, strain HOG1, stronger effect = lower value 0.984 | S. cerevisiae deletion strains, locus YLR221C, strain rsa3, stronger effect = lower value 1.03 | S. cerevisiae deletion strains, locus YLR258W, strain gsy2, stronger effect = lower value 0.961 | S. cerevisiae deletion strains, locus YLR262C, strain YPT6 (second series), stronger effect = lower value 1 | S. cerevisiae deletion strains, locus YLR262C, strain YPT6, stronger effect = lower value 1.07 | S. cerevisiae deletion strains, locus YLR268W, strain sec22, stronger effect = lower value 1.01 | S. cerevisiae deletion strains, locus YLR320W, strain mms22, stronger effect = lower value 0.992 | S. cerevisiae deletion strains, locus YLR330W, strain CHS5, stronger effect = lower value 1.01 | S. cerevisiae deletion strains, locus YLR342W, strain FKS1 (second series), stronger effect = lower value 1 | S. cerevisiae deletion strains, locus YLR342W, strain FKS1, stronger effect = lower value 0.957 | S. cerevisiae deletion strains, locus YLR357W, strain rsc2, stronger effect = lower value 0.937 | S. cerevisiae deletion strains, locus YLR370C, strain arc18, stronger effect = lower value 0.974 | S. cerevisiae deletion strains, locus YLR371W, strain rom2, stronger effect = lower value 1 | S. cerevisiae deletion strains, locus YLR384C, strain iki3, stronger effect = lower value 0.97 | S. cerevisiae deletion strains, locus YLR418C, strain cdc73, stronger effect = lower value 1 | S. cerevisiae deletion strains, locus YML016C, strain PPZ1, stronger effect = lower value 1.01 | S. cerevisiae deletion strains, locus YML032C, strain rad52, stronger effect = lower value 0.996 | S. cerevisiae deletion strains, locus YML120C, strain ndi1, stronger effect = lower value 0.983 | S. cerevisiae deletion strains, locus YML124C, strain tub3, stronger effect = lower value 0.998 | S. cerevisiae deletion strains, locus YMR058W, strain fet3, stronger effect = lower value 1 | S. cerevisiae deletion strains, locus YMR078C, strain ctf18, stronger effect = lower value 0.997 | S. cerevisiae deletion strains, locus YMR125W, strain sto1, stronger effect = lower value 0.952 | S. cerevisiae deletion strains, locus YMR129W, stronger effect = lower value 0.971 | S. cerevisiae deletion strains, locus YMR205C, strain PFK2, stronger effect = lower value 0.995 | S. cerevisiae deletion strains, locus YMR223W, strain ubp8, stronger effect = lower value 0.985 | S. cerevisiae deletion strains, locus YMR231W, strain pep5, stronger effect = lower value 0.987 | S. cerevisiae deletion strains, locus YMR263W, strain SAP30, stronger effect = lower value 1 | S. cerevisiae deletion strains, locus YMR307W, strain GAS1, stronger effect = lower value 1.02 | S. cerevisiae deletion strains, locus YNL067W, strain RPL9B, stronger effect = lower value 1.02 | S. cerevisiae deletion strains, locus YNL071W, strain lat1, stronger effect = lower value 0.981 | S. cerevisiae deletion strains, locus YNL128W, strain TEP1, stronger effect = lower value 1.03 | S. cerevisiae deletion strains, locus YNL153C, strain GIM3, stronger effect = lower value 0.992 | S. cerevisiae deletion strains, locus YNL183C, strain NPR1, stronger effect = lower value 0.956 | S. cerevisiae deletion strains, locus YNL209W, strain ssb2, stronger effect = lower value 0.98 | S. cerevisiae deletion strains, locus YNL233W, strain BNI4, stronger effect = lower value 1.01 | S. cerevisiae deletion strains, locus YNL248C, strain rpa49, stronger effect = lower value 0.92 | S. cerevisiae deletion strains, locus YNL250W, strain rad50, stronger effect = lower value 0.992 | S. cerevisiae deletion strains, locus YNL271C, strain bni1, stronger effect = lower value 1 | S. cerevisiae deletion strains, locus YNL298W, strain CLA4, stronger effect = lower value 1.01 | S. cerevisiae deletion strains, locus YNL307C, strain MCK1, stronger effect = lower value 1 | S. cerevisiae deletion strains, locus YNL322C, strain KRE1 (second series), stronger effect = lower value 0.963 | S. cerevisiae deletion strains, locus YNL322C, strain KRE1, stronger effect = lower value 1.02 | S. cerevisiae deletion strains, locus YNR049C, strain mso1, stronger effect = lower value 0.979 | S. cerevisiae deletion strains, locus YNR052C, strain pop2, stronger effect = lower value 0.999 | S. cerevisiae deletion strains, locus YOL006C, strain TOP1, stronger effect = lower value 1.06 | S. cerevisiae deletion strains, locus YOL012C, strain htz1 1.07 | S. cerevisiae deletion strains, locus YOL147C, strain pex11, stronger effect = lower value 0.995 | S. cerevisiae deletion strains, locus YOR001W, strain rrp6, stronger effect = lower value 1.01 | S. cerevisiae deletion strains, locus YOR061W, strain CKA2, stronger effect = lower value 1.01 | S. cerevisiae deletion strains, locus YOR069W, strain VPS5, stronger effect = lower value 1.01 | S. cerevisiae deletion strains, locus YOR070C, strain gyp1, stronger effect = lower value 0.973 | S. cerevisiae deletion strains, locus YOR080W, strain dia2, stronger effect = lower value 0.996 | S. cerevisiae deletion strains, locus YOR083W, strain WHI5, stronger effect = lower value 0.914 | S. cerevisiae deletion strains, locus YOR106W, strain vam3, stronger effect = lower value 0.96 | S. cerevisiae deletion strains, locus YOR136W, strain idh2, stronger effect = lower value 0.999 | S. cerevisiae deletion strains, locus YOR144C, strain elg1, stronger effect = lower value 0.999 | S. cerevisiae deletion strains, locus YOR184W, strain ser1, stronger effect = lower value 1.01 | S. cerevisiae deletion strains, locus YOR231W, strain MKK1, stronger effect = lower value 1.02 | S. cerevisiae deletion strains, locus YOR265W, strain rbl2, stronger effect = lower value 0.991 | S. cerevisiae deletion strains, locus YOR270C, strain vph1, stronger effect = lower value 1.03 | S. cerevisiae deletion strains, locus YOR290C, strain snf2, stronger effect = lower value 0.942 | S. cerevisiae deletion strains, locus YOR316C, strain cot1, stronger effect = lower value 0.997 | S. cerevisiae deletion strains, locus YPL051W, strain arl3, stronger effect = lower value 0.964 | S. cerevisiae deletion strains, locus YPL055C, strain LGE1, stronger effect = lower value 1.02 | S. cerevisiae deletion strains, locus YPL078C, strain atp4, stronger effect = lower value 0.95 | S. cerevisiae deletion strains, locus YPL106C, strain sse1, stronger effect = lower value 0.977 | S. cerevisiae deletion strains, locus YPL240C, strain hsp82, stronger effect = lower value 1.02 | S. cerevisiae deletion strains, locus YPL241C, strain CIN2, stronger effect = lower value 1.01 | S. cerevisiae deletion strains, locus YPL256C, strain CLN2, stronger effect = lower value 0.964 | S. cerevisiae deletion strains, locus YPR119W, strain clb2, stronger effect = lower value 1.01 | S. cerevisiae deletion strains, locus YPR141C, strain kar3, stronger effect = lower value 0.997 | S. cerevisiae deletion strains, locus YPR163C, strain tif3, stronger effect = lower value 1 | S. cerevisiae deletion strains, locus YPR167C, strain met16, stronger effect = lower value 1 | S. cerevisiae deletion strains, strain wtn01, stronger effect = lower value 0.98 | S. cerevisiae strains, strain wild type, stronger effect = lower value 1.01
